Screening results as filed in PubChem.
ATXN2 expr inh: reduces ATXN2 reporter expression in HEK-293 cells | HEK-293 ATXN2-luciferase reporter, luminescence, 24 h | Potency, µM (doses to about 57 µM), for the others: at the highest dose activity change, negative = inhibition, actives largely listed as inhibitors | actives 0.72% (n = 360,000); further: on the % scale 0 is the no-effect control and ±100 the full control effect; nearly all actives have a fitted effect of over 55% in size
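qHTS (up to 57 uM final) was run with 24 h compound exposure of reporter cells at 37 °C. Each well was multiplexed: SteadyGlo luminescence measured ATXN2-luciferase expression after a fluorogenic Gly-Phe-AFC viability readout (25 uM final).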
TGFb SMAD3 inh: TGF-b pathway inhibition; HepG2 CAGA-GFP TGF-b/SMAD3 reporter, GFP fluorescence, 18 h; TGF-beta stimulated, 500 pg/mL final; Potency, µM (titrated, usually from 46.1 µM), for inactives: at the highest dose activity, negative = inhibition, hits mostly inhibitors; actives 1.2% (n = 410,000); AID 588855; further: on the % scale 0 is the no-effect control and ±100 the full control effect; nearly all actives have a fitted effect of over 65% in size
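First, reporter cells (HEPG2 CAGA-GFP) rested 2 h at 37 degrees C. Next, compounds were pinned in and TGF-beta added to 500 pg/mL final. After 18 h, GFP was imaged per cell and summed per well.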
HepG2 tox: HepG2 cytotoxicity, counter-screen for TGF-b inhibitors; HepG2 CAGA-GFP viability, ATP luminescence, 18 h; Potency, µM (top dose mostly 46.1 µM), without a hit: at the highest dose activity change, negative = cytotoxicity, actives largely listed as cytotoxic; actives 0.76% (n = 410,000)
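CellTiter-Glo luminescence gave cytotoxicity after 18 hours at 37 degrees C. The cells were HepG2 CAGA-GFP in 1% FBS DMEM, stimulated with 500 pg/mL TGF-beta after compound addition. %Activity was normalised to no-cell wells (complete cell-killing) and DMSO (no toxicity), and curves were fitted and classified.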
ATXN viability: cell viability loss in ATXN counter-screen. S2 cells (HEK-293 line with an ATXN2-luciferase reporter) viability, CellTiter-Fluor protease fluorescence, 24 h. Potency, µM (series often up to 56.7 µM), hits mostly cytotoxic. actives 0.49% (n = 400,000); further: nearly all actives have a fitted effect of over 40% in size
* marks the source's active call; other numbers are inactive results; i = inactive; ? = inconclusive; nt = no result shown; ! = not confirmed by another sample; [ ] = another dose, or the depositor's remark. Rows were chosen to be rich in hits. Some 2.3% of all compounds tested hit in one or more screens of this group. The call rests on the fitted dose curve; in most records, active means well fitted curve in the direction sought with a large enough effect; inconclusive means small, poorly fitted or top-dose-only effect, or another doubt; inactive means no such curve, though single readings can be large; an effect the other way counts as inactive or inconclusive. Potency means the concentration at half of the fitted maximal effect.

SMILES	ATXN2 expr inh	TGFb SMAD3 inh	HepG2 tox	ATXN viability
COc1ccc(CCNCCC(c2ccccc2)c2ccccc2)cc1OC	nt	?	13µM*	?
Cc1cc(C)n(-c2nc(N(c3ccccc3)c3ccccc3)nc(-n3nc(C)cc3C)n2)n1	10µM*	?	5%	8.9µM*
Cc1cc(SCC(=O)N/N=C/c2ccc(O)c(O)c2)nc2ccccc12	-10%	-24%	-21%	?
O=C(CC1C(=O)N(c2ccc(Cl)cc2)C(=S)N1CCc1ccncc1)Nc1ccc(F)cc1 (stereo not drawn)	?	?	11µM*	i
O=[N+]([O-])c1ccc(N=NN(CCO)CCO)cc1	nt	11%	-40%	i
O=[N+]([O-])c1ccc(Sc2ncccn2)c([N+](=O)[O-])c1	?	?	20µM*	?
Cc1cc(C(=O)N(Cc2cc3cc4c(cc3nc2N2CCOCC2)CCC4)CC2CCCO2)c(=O)[nH]c1C (stereo not drawn)	nt	nt	nt	i
O=C(Nc1ncc([N+](=O)[O-])s1)c1ccc2c(c1)OCO2	2.2µM*	?	-64%	?
CCC/C=C/c1ccc(CN2C(CC(C)C)C(=O)N(Cc3cn(Cc4ccco4)nn3)CCS2(=O)=O)cc1 (stereo not drawn)	?	16µM*	-88%	?
Cc1cc(C)c[n+](C2=C([O-])c3ccccc3C(=O)/C2=N\S(=O)(=O)c2cccs2)c1	-4%	?	-1%	i
N=c1c2c(-c3ccccc3)c(-c3ccccc3)n(Cc3ccco3)c2ncn1CCCO	-37%	25µM*	18µM*	i
O=c1c2ccccc2sn1-c1cc(S(=O)(=O)N2CCOCC2)ccc1N1CCOCC1	-14%	11µM*!	-94%	i
COc1cc(OC)c(OC)cc1CCC(C)NCCC(c1ccccc1)c1ccccc1 (stereo not drawn)	nt	14µM*	11µM*	16µM*
O=C(Nc1ccc(N2CCCC2)c(Cl)c1)c1ccc([N+](=O)[O-])o1	39%	?	-79%	i
COC(=O)c1cc(NC(=O)c2ccc(Cn3cc(Cl)cn3)o2)cc(C(=O)OC)c1	?	-12%	-5%	20µM*
NC(CO)c1csc(Nc2ccc(C(=O)c3ccccc3)cc2)n1 (stereo not drawn)	14%	11%	-1%	i
O=C(NCC1CCCCC1)C1(CC2CC(c3cccc(Br)c3)=NO2)CCNCC1 (stereo not drawn)	?	?	16µM*	nt
CC(C)COC(=O)c1cccc2c1-c1ccccc1/C2=N\O	4%	14µM*	-100%	?
CC(C)NC1=C(Cl)C(=O)c2ccccc2C1=O	-16%	10µM*	8.9µM*	?
O=[N+]([O-])c1cc(CN2CCN(c3cccc(C(F)(F)F)c3)CC2)c2cccnc2c1O	0%	-23%	-7%	?
Cc1cccc2cc(CN(CC3CCCO3)C(=O)c3cccc(F)c3)c(N(C)C)nc12 (stereo not drawn)	nt	nt	nt	i
CCN(CC)CCCNC(=O)c1ccc2c(c1)sc1nc(-c3ccc(C)cc3)cn12	nt	-37%	6.3µM*	nt
C[C@@H](CN1C2=NC[C@H](Cc3ccccc3)N2C[C@H]1Cc1ccc(O)cc1)NC(=O)CCC1CCCCC1	28µM*	?	-104%	22µM*
CC(C)n1c(NCc2cc(Cl)ccc2O)nc2ccccc21	28µM*	?	-40%	?
S=C(NN=C(c1ccccc1)c1ccccn1)N(Cc1ccccn1)Cc1ccccn1	0.89µM*	?	-85%	nt
SMILES	ATXN2 expr inh	TGFb SMAD3 inh	HepG2 tox	ATXN viability
CO[C@@]1(NC(=O)CSC[C@@H](N)C(=O)O)C(=O)N2C(C(=O)O)=C(CSc3nnnn3C)CS[C@@H]21	-5%	nt	nt	i
Cc1cc(NC(=O)CSc2nc3c(sc4ccccc43)c(=O)n2CCCN2CCOCC2)n[nH]1	1.4µM*	-16%	-51%	?
O=C(Nc1ccc(-c2csc(Nc3ccccc3)n2)cc1)c1cc([N+](=O)[O-])cc(C(F)(F)F)c1	?	?	-13%	13µM*
CC1=CC(C)(C)Nc2ccc(OC(=O)CN3C(=O)c4ccccc4C3=O)cc21	28µM*	-14%	18µM*	nt
Cc1ccc(C)c(S(=O)(=O)N2CCN(C(=O)c3ccc(OCc4c(C)noc4C)cc3)CC2)c1	0%	-20%	14µM*	i
Cc1ccc(Cl)cc1N1CCN(C(=O)CCCCCn2c(=O)[nH]c3ccccc3c2=O)CC1	nt	22%	1%	nt
CC(C)(C)c1ccc(NC(=O)COC(=O)c2ccc(NS(=O)(=O)c3ccc(F)c(F)c3)cc2)cc1	6%	14µM*	-46%	i
CC(C)(C)n1ncc2c(=O)n(Cc3cccc(Oc4ccccc4)c3)cnc21	nt	-18%	-3%	nt
Cc1ccc(Cc2c(-c3ccc(F)cc3)nc3cc(C)ccn23)cc1	-26%	?	-37%	28µM*
Clc1ccc(OCCOCCOc2cccc3cccnc23)c(Br)c1	-13%	?	16µM*	i
O=C(Nc1cccc([N+](=O)[O-])c1)c1ccc([N+](=O)[O-])o1	nt	?	-63%	?
Cc1cccc2cc(CN(Cc3ccccc3)Cc3nnnn3Cc3ccccc3)c(=O)[nH]c12	nt	3%	-3%	nt
Cc1nn(-c2ccccc2)c(Cl)c1CN(C(=O)CCl)c1ccc(Cl)cc1	14µM*	10µM*	7.9µM*	11µM*
COc1ccccc1N1CCN(Cc2cc(COC(C)C)c3cccnc3c2O)CC1	nt	2.2µM*	2.8µM*	nt
COc1cc(=O)n2c(c1C(=O)NCc1ccco1)CCN(Cc1cccc(C(F)(F)F)c1)CC2	nt	nt	nt	i
COc1cc(OC)c(/C=C/c2ccc3ccccc3[n+]2C)c(OC)c1	nt	6%	-18%	nt
CC(C)c1cccc(-c2csc(C(C)(O)c3cccc(F)c3)n2)c1 (stereo not drawn)	-8%	?	16µM*	?
CCCC(=O)N(Cc1cc(=O)[nH]c2ccccc12)c1ccc(C)cc1C	nt	12%	-26%	i
Cc1cc(Nc2cccc(Cl)c2)nc2ccc(NC(=O)Cc3cccc(C(F)(F)F)c3)cc12	?	?	-59%	i
Cc1ccc(NS(=O)(=O)c2ccc3c(c2)[C@H]2C=CC[C@H]2[C@@H](c2ccc(F)cc2)N3)cc1C	-19%	8.9µM*	-22%	i
CC(C)(C)n1ncc2c(=O)n(Cc3ccc(OC(F)(F)F)cc3)cnc21	nt	-21%	-43%	nt
CCN1C=CC(=C2C(=O)c3ccccc3C2=O)C=C1	1.1µM*	-6%	-81%	?
CCOc1ccccc1CNC(=O)C1CCN(C(=O)N2CC(CC)Oc3ccc(C)cc32)CC1 (stereo not drawn)	nt	10µM*	-39%	nt
O=C(NCC1Cc2cccc(-c3cnccn3)c2O1)C1COc2ccccc2O1 (stereo not drawn)	nt	nt	nt	i
Cn1c(SCc2ccccc2)nnc1C1CCCN(Cc2cccc3ncccc23)C1 (stereo not drawn)	nt	nt	nt	i
Cc1ccc(NC2=CC(=O)C(=O)c3ccccc32)c(C)c1	nt	?	5µM*	?
CCOc1ccc(NC(=O)CN(C)C(=O)c2cn(-c3ccc(F)cc3)nc2-c2cccc(OC)c2)cc1OCC	?	?	-13%	i
Cc1ccc(-c2csc3ncnc(SCC(=O)Nc4nnc(C)s4)c23)cc1	1%	-1%	-2%	i
CC[n+]1c(/C=C(\C)OC)sc2ccccc21	-10%	-1%	1%	i
